# Results reported in PubChem BioAssay AID1794808 (University of Kansas High Throughput Screening Laboratory, 2022).
# Where “and” joins values, the source holds several entries; their conditions need not be identical. Equal entries are not always repeated. Out of some 210,000 compounds screened, about 520 (0.25%) were called active. This is one part of a sample in which actives are shown more often than they occur. Rule as the data show it: active = inhibition above about 50%; inactive = the rest. The source holds several records for some structures; these can differ, active in one and inactive in another.
# System: Plasmodium falciparum apicoplast DNA polymerase (apPOL)
# Test: Pf-apPOL inhibitors, biochemical, fluorescence (AID 1794808)
# Conditions: Recombinant Pf-apPOL, molecular beacon fluorescence, 1.5 h; at 10 µM; stronger effect = higher value
row,Structure (SMILES),inhibition
1,COc1cc(C(=O)Nc2c3c(nn2-c2ccc(C)cc2C)CS(=O)(=O)C3)cc(OC)c1OC,-2.5% (inactive)
2,C=CCNC(=O)CCSc1ccc(Cl)cc1,0.6% (inactive)
3,COc1ccc2nc(SCC(=O)c3ccc(Cl)c(Cl)c3)[nH]c2c1,79.6% (active)
4,CC(C)(C)NC(=O)N1CCC(CNC(=O)C(=O)Nc2cc(F)ccc2F)CC1,-4.8% (inactive)
5,CCCCOc1ccc(S(=O)(=O)N2CCSC2c2ccccc2)cc1 (centres undefined),-1.1% (inactive)
6,Cc1nccn1Cc1nc(-c2ccc(F)c(Br)c2)no1,-2.5% (inactive)
7,Cc1nc(C(C)C)nc2c1CCC(=O)N2CCCN1CCOCC1,4% (inactive)
8,Cc1cccc(NC(=O)CSc2nccn2C)c1C,-4.4% (inactive)
9,O=C(c1ccc(OCC2CCCN(C(=O)c3ccccn3)C2)cc1)N1CCCC1 (centres undefined),3.1% (inactive)
10,CCCNc1cc(N2CCC(CCC(=O)NC(C)C)CC2)ncn1,-1.9% (inactive)
11,O=C(COc1ccc(Cl)cc1)N1CCC(N2CCCCCC2)CC1,-3.8% (inactive)
12,Cc1ccc(F)c(NC(=O)CCc2ccccc2)c1,-10.7% (inactive)
13,COc1ccc2nc(SC)[nH]c2c1,-6.5% (inactive)
14,O=C(Cc1ccsc1)N1CCn2cnnc2C1,0.2% (inactive)
15,c1ccc2[nH]c(CSc3nc4ccccc4[nH]3)nc2c1,86% (active) and -1.3% (inactive)
16,O=C(NCCc1ccccc1)C1CCN(CC2CCCCC2)CC1,12.9% (inactive)
17,Nc1cc2c(cc1[N+](=O)[O-])OCCOCCOc1ccc([N+](=O)[O-])cc1OCCOCCO2,-0.2% (inactive)
18,O=C(CCCc1ccccc1)Nc1cccc(Cl)c1,-10.9% (inactive)
19,Cc1ccc(S(=O)(=O)NC(=O)NCCSCc2ccco2)cc1,25.5% (inactive) and 3.2% (inactive)
20,CC(C=CC=C(C)C(=O)OC1OC(COC2OC(CO)C(O)C(O)C2O)C(O)C(O)C1O)=CC=CC=C(C)C=CC=C(C)C(=O)OC1OC(COC2OC(CO)C(O)C(O)C2O)C(O)C(O)C1O (centres undefined),-1.1% (inactive)
21,O=C(c1ccoc1)N1CCCCC1CCN1CCOCC1 (centres undefined),-2% (inactive)
22,CC(C)N1CCN(C(=O)c2csc(N3CCN(c4ccccc4)CC3)n2)CC1,-6.1% (inactive)
23,Cc1ccccc1-n1nc2c(c1NC(=O)c1c(F)cccc1Cl)CS(=O)(=O)C2,-3.3% (inactive)
24,COc1ccc(-c2c3c(=O)n(C)c(=O)n(C)c3cn2-c2ccc(Br)cc2)cc1,73.4% (active)

row,Structure (SMILES),inhibition
1,CC1CCCCC1NS(=O)(=O)c1cc(C(=O)Nc2ccc(F)c(F)c2)ccc1F (centres undefined),37.3% (inactive)
2,COc1ccc(NC(=O)CSc2nc3c(cnn3-c3ccc(C)cc3)c(=O)[nH]2)c(OC)c1,3.2% (inactive)
3,Cc1ccc(C(=O)N2CCC(CCOc3ccc(F)cc3)CC2)s1,4.5% (inactive)
4,CCN(CC)S(=O)(=O)c1ccc(C(=O)Nc2c3c(nn2-c2ccc(C)cc2)CSC3)cc1,3.5% (inactive)
5,Cc1ccc2c(c1)N(Cc1nc(-c3ccc(C)c(C)c3)no1)C(=O)CO2,-2.1% (inactive)
6,Cc1cc(C)cc(-c2nc(-c3ccc4c(c3)oc(=O)n4C)no2)c1,0.7% (inactive)
7,Cc1ccc(C2CC(c3ccccc3)Nc3nnnn32)cc1 (centres undefined),-7% (inactive)
8,CC(=O)N1CCc2cc(N3CC(C(=O)Nc4cccc(F)c4)CC3=O)ccc21 (centres undefined),-3.7% (inactive)
9,CCN(CC)S(=O)(=O)c1ccc(Cl)c(C(=O)O)c1,-5% (inactive)
10,O=C1C(Nc2ccccc2)=CC(c2ccc([N+](=O)[O-])cc2)N1c1ccccc1 (centres undefined),8.9% (inactive)
11,CC(=O)N1CCc2sc(S(=O)(=O)N3CCN(c4ccccc4F)CC3)cc2C1,-5.6% (inactive)
12,COc1ccccc1N1CCN(CC(=O)Nc2ncc(C)s2)C1=O,-2.4% (inactive)
13,Cc1nc(-c2ccccc2F)sc1C(=O)N1CCCC1,-7.4% (inactive)
14,O=C(C=Cc1ccco1)NCC1COC2(CCCCC2)O1 (centres undefined),-8.3% (inactive)
15,CCN(CC)CCCNC(=O)C1CCN(S(=O)(=O)N2CCC3(CC2)OCCO3)CC1,-18.9% (inactive)
16,CC(=O)N1CCc2ccccc2C1C(=O)NCc1ccc(C)cc1 (centres undefined),-0.9% (inactive)
17,COc1cc(NC(=O)c2cccc([N+](=O)[O-])c2)c(OC)cc1NC(=O)c1ccccc1,-2.7% (inactive)
18,CC(C)(C)C(O)CCNC(=O)C(=O)NCc1ccccc1 (centres undefined),-5.8% (inactive)
19,CCN(Cc1cc(-c2ccc(C)cc2C)on1)C(=O)c1cccs1,3.3% (inactive)
20,Cc1ccsc1/C=C(\C(=O)NCc1cccnc1)S(=O)(=O)c1ccccc1,2.5% (inactive)
21,COc1ccccc1C(=O)Oc1ccc2c(c1)OC(=Cc1cccc(OC)c1OC)C2=O,-1.8% (inactive)
22,O=C(Nc1ccc(Br)cn1)c1ccc([N+](=O)[O-])cc1Cl,81.8% (active)
23,COC(=O)Nc1nc(CC(=O)NCc2ccco2)cs1,-1.8% (inactive)
24,Cc1cccc(CN2CCCn3nc(C(=O)Nc4ccccc4C)cc3C2=O)c1,-2.2% (inactive)

row,Structure (SMILES),inhibition
1,Cn1nc(-c2nnc(-c3ccccc3Cl)o2)c2c1CCN(C(=O)CCc1ccccc1)C2,-2.8% (inactive)
2,Cc1ccc(-n2cc(C(=O)N3CCCCC3)nn2)cc1C,-2.2% (inactive)
3,Cc1cccc(NS(=O)(=O)c2c(C)n[nH]c2C)c1C,-1.5% (inactive)
4,O=C(Nc1ccccc1[N+](=O)[O-])c1[nH]ncc1[N+](=O)[O-],-24.6% (inactive)
5,COc1ccc(NS(=O)(=O)c2c(C)cc(C)cc2C)c([N+](=O)[O-])c1,-4% (inactive)
6,CCC(CC)C(=O)N1CCN(c2ccc([N+](=O)[O-])cc2)CC1,-4.2% (inactive)
7,CC(C)(C)c1ccc(CC(=O)c2ccc(O)cc2O)cc1,-3.9% (inactive)
8,O=C1CCCC2=C1C(c1ccccn1)C1=C(CCCC1=O)O2,-0.8% (inactive)
9,O=C(CSc1nnc(NC(=O)c2ccc(Cl)c(Cl)c2)s1)NCc1ccco1,0.7% (inactive)
10,COC(=O)c1ccccc1OC1OC(CO)C(O)C(O)C1NC(C)=O (centres undefined),1.3% (inactive)
11,O=C(Nc1ccc(Cl)cc1)NC1(C(F)(F)F)Oc2ccccc2O1,1.5% (inactive)
12,Cc1ccc(-n2cc(C(=O)Nc3ccc4c(c3)OCCO4)c3ccccc3c2=O)cc1C,-2.6% (inactive)
13,Cc1cc(C)nc(NC(=O)c2ccc([N+](=O)[O-])cc2Cl)c1,5.5% (inactive)
14,O=C(NCCc1ccccc1)C1CCN(S(=O)(=O)c2ccc(Br)cc2)CC1,98.3% (active)
15,O=C(NC1CCCC1)c1ccc(-n2nc(N3CCCC3)ccc2=O)cc1,4.7% (inactive)
16,CN1CCN(C(=O)C2CCC(=O)N2Cc2ccccc2Cl)CC1 (centres undefined),-11.4% (inactive)
17,O=C(Nc1nnc(CSCc2ccccc2)s1)c1ccc(F)cc1,-1.1% (inactive)
18,O=c1c(O)c(Br)ccc2c(Br)c(O)c(O)c(O)c12,99.5% (active)
19,CC1=C(C(=O)Nc2ccc(Cl)cc2)C(c2ccc(Cl)cc2Cl)n2ncnc2N1 (centres undefined),6% (inactive)
20,CCOc1ccc(-c2cc3n(n2)CCCN(C(=O)c2ccccn2)C3)cc1,-2.1% (inactive)
21,Cc1ccc2c(c1)C(=O)C(=O)S2,53.9% (active)
22,Cc1cccc(OCCNC(=O)CSc2ccc(C(F)(F)F)cc2[N+](=O)[O-])c1,-4.3% (inactive)
23,Cc1cccc(N2CCN(C(=O)c3ccc(F)cc3)C(C)C2=O)c1 (centres undefined),0.4% (inactive)
24,CC1C(=O)N(c2cccc(F)c2)CCN1C(=O)c1ccc(Cl)cc1 (centres undefined),-2.7% (inactive)

row,Structure (SMILES),inhibition
1,O=C(NC1CC1)c1cccc(OCC2CCCN(C(=O)C3CCCCC3)C2)c1 (centres undefined),-3.3% (inactive)
2,COc1ccc(CCNC(=O)CSc2ccc(-n3cccn3)nn2)cc1OC,-3.3% (inactive)
3,O=C(Cc1ccc(F)cc1)N1CCC(Nc2cccn3ncnc23)CC1,-7.3% (inactive)
4,O=[N+]([O-])c1ccc(-c2noc(COc3ccc(Cl)cc3Cl)n2)cc1,1.6% (inactive)
5,CC(C)(C)C(=O)Oc1ccc(C=Cc2ccccn2)cc1,-22% (inactive)
6,CNC(=O)CSc1nc2ccccc2[nH]1,-7.9% (inactive)
7,Cn1c(=O)c2c(-c3ccccc3)n(-c3cccc([N+](=O)[O-])c3)cc2n(C)c1=O,0.3% (inactive)
8,COc1ccc(-c2cn3c4c(=O)n(C)c(=O)n(C)c4nc3n2CCO)cc1,-0.7% (inactive)
9,O=[N+]([O-])c1ccc(C2SCCN2S(=O)(=O)c2ccccc2)cc1 (centres undefined),-2.9% (inactive)
10,NC(=O)c1cc2cc(Br)ccc2oc1=Nc1ccc(F)cc1,5.9% (inactive)
11,Cc1nc2c(ccc3nc(NC(=O)NCc4cccs4)sc32)s1,-4.8% (inactive)
12,O=C(NCC1CN(c2ccc3c(c2)OCO3)C(=O)O1)c1ccco1 (centres undefined),-9.6% (inactive)
13,O=C(NCc1cccc(F)c1)C1CCc2sc(C(=O)N3CCCC3)cc2C1 (centres undefined),-2.5% (inactive)
14,Cc1cc(C)nc(Nc2nc(CC(=O)Nc3nc(-c4ccco4)cs3)cs2)n1,69.6% (active)
15,CC(C)c1nnc(NC(=O)CCCOc2ccc(Cl)cc2)s1,4.4% (inactive)
16,O=C(NCCC1=CCCCC1)C(=O)NCC(c1ccc2c(c1)OCO2)N1CCOCC1 (centres undefined),-1.8% (inactive)
17,O=Cc1ccc(OCc2ccc(I)cc2)cc1,-6.6% (inactive)
18,Cc1nc(C(=O)NCc2ccc(C(F)(F)F)cc2)c(C)o1,-4.9% (inactive)
19,COc1cc(C(=O)N2CCC(c3noc(-c4cccc(F)c4)n3)CC2)cc(OC)c1OC,0.1% (inactive)
20,CCN1CCCC1CNC(=O)c1cn(C)c(=O)c2cc(OC)c(OC)cc12 (centres undefined),4.5% (inactive)
21,Cc1ccc(C(=O)N2CCN(c3ccc(F)c(Cl)c3)C(=O)C2C)cc1 (centres undefined),69.1% (active)
22,O=C(CSc1nnc(SCC(=O)NCCSCc2ccco2)s1)NCCSCc1ccco1,91.9% (active)
